In PubChem BioAssay (NCI):
The panel holds about 79,000 compounds, 15% with a hit somewhere; the sample as a whole holds those more often. Activity calls are given as the source filed them. Cut-off read from the data, not from the text of the source: active = growth inhibition above about 70%; inactive = the rest.

Key:
[1] = NCI Yeast Anticancer Drug Screen. Data for the mec2-1 strain (AID 157); conditions: S. cerevisiae mec2-1 strain, stronger effect = higher value
Summary of the method: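 mec2-1 yeast strain, carrying an alteration in DNA damage repair or cell cycle control, was exposed to compounds; growth inhibition was measured relative to vehicle-treated controls.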

[2] = NCI Yeast Anticancer Drug Screen. Data for the rad14 strain (AID 159);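 note: 0% = growth of vehicle-treated control cultures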; conditions: S. cerevisiae rad14 strain growth inhibition, stronger effect = higher value
Summary of the method: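 Yeast cells carrying a defined DNA-repair defect were exposed to compounds, and growth inhibition was calculated relative to vehicle-treated control cultures.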

[3] = NCI Yeast Anticancer Drug Screen. Data for the sgs1 mgt1 strain (AID 161);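 note: 0% = growth of cultures given vehicle only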; conditions: S. cerevisiae sgs1 mgt1 strain, stronger effect = higher value
Summary of the method: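 This yeast growth screen uses a strain with defined DNA-repair lesions; compound-treated growth is compared with vehicle-treated growth.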

[4] = NCI Yeast Anticancer Drug Screen. Data for the CLN2oe strain (AID 163);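 note: 0% = growth of vehicle-only control cultures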; conditions: S. cerevisiae CLN2oe strain, stronger effect = higher value
Summary of the method: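 Yeast cells carrying a defined cell-cycle control alteration were exposed to test compounds. Growth inhibition was scored against vehicle-treated control cultures.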

[5] = NCI Yeast Anticancer Drug Screen. Data for the cln2 rad14 strain (AID 165);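 note: 0% = growth equal to vehicle treated cultures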; conditions: S. cerevisiae cln2 rad14 strain, stronger effect = higher value
Summary of the method: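 Yeast carrying cln2 and rad14 alterations (cell cycle control and DNA damage repair) were exposed to compounds. Growth inhibition was measured against vehicle-treated controls.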

[6] = NCI Yeast Anticancer Drug Screen. Data for the bub3 strain (AID 167); conditions: S. cerevisiae bub3 mutant strain, stronger effect = higher value
Summary of the method: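 Compounds were applied to a genetically altered yeast strain carrying a cell-cycle control defect. Growth inhibition was scored against vehicle-treated controls.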

[7] = NCI Yeast Anticancer Drug Screen. Data for the wt2 strain (AID 169);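 note: 0% = growth of vehicle-treated yeast cultures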; conditions: S. cerevisiae wt2 strain growth inhibition, stronger effect = higher value
Summary of the method: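 Yeast cells were exposed to test compounds, and growth inhibition was measured relative to vehicle-treated controls.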

[8] = NCI Yeast Anticancer Drug Screen. Data for the mlh1 strain (AID 171);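 note: 0% = growth of vehicle-treated control cultures of the same strain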; conditions: S. cerevisiae mlh1 strain growth inhibition, stronger effect = higher value
Summary of the method: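 Yeast carrying a defined genetic alteration in DNA damage repair or cell cycle control were exposed to test compounds. Growth inhibition was measured relative to vehicle-treated controls.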

[9] = NCI Yeast Anticancer Drug Screen. Data for the sgs1 strain (AID 173);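 note: 0% = growth of vehicle-only control cultures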; conditions: S. cerevisiae sgs1 mutant, stronger effect = higher value
Summary of the method: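 Yeast mutant strains carrying defined defects in DNA damage repair or cell cycle control were exposed to test compounds. Growth inhibition was scored against vehicle-treated controls.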

[10] = NCI Yeast Anticancer Drug Screen. Data for the mlh1 rad18 strain (AID 175); conditions: S. cerevisiae mlh1 rad18 strain growth inhibition, stronger effect = higher value
Summary of the method: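 Growth inhibition of the yeast strain was measured after compound exposure and expressed relative to vehicle-treated controls. The strain carries defined defects in DNA damage repair.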

[11] = NCI Yeast Anticancer Drug Screen. Data for the rad18 strain (AID 177); conditions: S. cerevisiae rad18 mutant growth inhibition, stronger effect = higher value
Summary of the method: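 Yeast carrying a defined DNA damage repair alteration were exposed to compounds. Growth inhibition was expressed relative to vehicle-treated controls.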

[12] = NCI Yeast Anticancer Drug Screen. Data for the rad52 strain (AID 147);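 note: 0% = growth of vehicle-treated control cultures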; conditions: S. cerevisiae rad52 mutant growth inhibition, stronger effect = higher value
Summary of the method: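 Yeast strain carrying a DNA damage repair alteration was exposed to test compounds. Growth inhibition was measured relative to vehicle-treated controls.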

[13] = NCI Yeast Anticancer Drug Screen. Data for the wt1 strain (AID 149);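 note: 0% = growth of vehicle-treated wt1 cultures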; conditions: S. cerevisiae wt1 strain (SPY 50644) growth inhibition, stronger effect = higher value
Summary of the method: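 Yeast wt1 strain exposed to compounds; growth inhibition measured relative to vehicle-treated controls.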

[14] = NCI Yeast Anticancer Drug Screen. Data for the rad50EPP+ strain (AID 151);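 note: 0% = growth of vehicle-treated control cultures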; conditions: S. cerevisiae rad50 mutant strain, stronger effect = higher value
Summary of the method: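 Yeast strain carrying rad50 alteration (rad50EPP+) exposed to compounds; growth inhibition measured relative to vehicle-treated controls.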

[15] = NCI Yeast Anticancer Drug Screen. Data for the rad50 strain (AID 155);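 note: 0% = growth of vehicle-only cultures of the same strain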; conditions: S. cerevisiae rad50 strain growth inhibition, stronger effect = higher value
Summary of the method: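 Yeast carrying a defined DNA repair defect were exposed to test compounds, and growth was compared with vehicle-treated controls to give percent inhibition.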

[16] = at 5.0 µM (retest, dose inferred, filed as 0.5)
[17] = at 50.0 µM (retest, dose inferred, filed as 5.0)

Measured: growth inhibition

COc1ccc(CCN2C(=O)C=CC2=O)cc1OC
inactive: [2]; at 1.2 µM -10% | [2]; at 3.7 µM 3% | [2]; at 11.0 µM 63% | [4]; at 1.2 µM 17% | [4]; at 3.7 µM 33% | [6]; at 1.2 µM 15% | [6]; at 3.7 µM 43% | [7]; at 1.2 µM -21% | [7]; at 3.7 µM 5% | [7]; at 11.0 µM 48% | [8]; at 1.2 µM -19% | [8]; at 3.7 µM 4% | [8]; at 11.0 µM 53% | [9]; at 1.2 µM 1% | [9]; at 3.7 µM 5% | [9]; at 11.0 µM 38% | [10]; [16] 23% | [10]; [17] 44% | [11]; at 1.2 µM -2% | [11]; at 3.7 µM 15% | [11]; at 11.0 µM 64%
active: [1]; at 100.0 µM 100% | [2]; at 33.0 µM 99% | [2]; at 100.0 µM 99% | [3]; [16] 74% | [3]; [17] 98% | [4]; at 11.0 µM 81% | [4]; at 33.0 µM 99% | [4]; at 100.0 µM 99% | [5]; [16] 78% | [5]; [17] 99% | [6]; [16] 97% | [6]; at 11.0 µM 88% | [6]; at 33.0 µM 99% | [6]; [17] 97% | [6]; at 100.0 µM 99% | [7]; at 33.0 µM 99% | [7]; at 100.0 µM 99% | [8]; at 33.0 µM 99% | [8]; at 100.0 µM 98% | [9]; at 33.0 µM 98% | [9]; at 100.0 µM 98% | [10]; at 50.0 µM 84.4% | [11]; at 33.0 µM 98% | [11]; at 100.0 µM 98%

O=C(N/N=C/c1ccc2c(c1)CCC2)c1ccccc1[N+](=O)[O-]
inactive: [12]; at 1.2 µM -18% | [12]; at 3.7 µM -15% | [12]; at 11.0 µM -3% | [12]; at 33.0 µM -1% | [13]; at 1.2 µM -17% | [13]; at 3.7 µM -7% | [13]; at 11.0 µM -21% | [13]; at 33.0 µM -16% | [14]; at 1.2 µM 8% | [14]; at 3.7 µM 15% | [14]; at 11.0 µM 21% | [14]; at 33.0 µM 0% | [14]; at 100.0 µM 23% | [15]; at 1.2 µM 5% | [15]; at 3.7 µM 26% | [15]; [16] 62% | [15]; at 11.0 µM 35% | [15]; at 33.0 µM 18% | [1]; at 1.2 µM 0% | [1]; at 3.7 µM -10% | [1]; at 11.0 µM -9% | [1]; at 33.0 µM 7% | [2]; at 1.2 µM -10% | [2]; at 3.7 µM -8% | [2]; at 11.0 µM 2% | [2]; at 33.0 µM 6% | [3]; [16] -13% | [3]; [17] 53% | [4]; at 1.2 µM -3% | [4]; at 3.7 µM -5% | [4]; at 11.0 µM 21% | [4]; at 33.0 µM 18% | [6]; at 1.2 µM 5% | [6]; at 3.7 µM 19% | [6]; [16] 34% | [6]; at 11.0 µM 23% | [6]; at 33.0 µM 33% | [6]; [17] 49% | [7]; at 1.2 µM 16% | [7]; at 3.7 µM 12% | [7]; at 11.0 µM 12% | [7]; at 33.0 µM 37% | [8]; at 1.2 µM -19% | [8]; at 3.7 µM -20% | [8]; at 11.0 µM -43% | [8]; at 33.0 µM 18% | [9]; at 1.2 µM 15% | [9]; at 3.7 µM 23% | [9]; at 11.0 µM 30% | [9]; at 33.0 µM 42% | [10]; [16] 36% | [11]; at 1.2 µM 8% | [11]; at 3.7 µM 13% | [11]; at 11.0 µM 9% | [11]; at 33.0 µM 12%
active: [12]; at 100.0 µM 95% | [13]; at 100.0 µM 96% | [15]; [17] 98% | [15]; at 50.0 µM 88.4% | [15]; at 100.0 µM 94% | [1]; [16] 70% | [1]; [17] 99% | [1]; at 50.0 µM 71.2% | [1]; at 100.0 µM 94% | [2]; at 100.0 µM 95% | [4]; at 100.0 µM 94% | [5]; [16] 71% | [5]; [17] 70% | [6]; at 100.0 µM 96% | [7]; at 100.0 µM 97% | [8]; at 100.0 µM 95% | [9]; at 100.0 µM 96% | [10]; [17] 99% | [10]; at 50.0 µM 81.7% | [11]; at 100.0 µM 96%
